Source: the supplement of paper PMC10498489
Screen size: about 2,300 compounds; about 330 (14%) showed activity. Only a sample is shown. Values without a mark were called inactive.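 Rule for the calls: active = median modified Z-score above 1.96; inactive = 1.96 or below.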

system: HepG2 Srxn1-GFP reporter cells (+30 nM CDDO-Me); test: Srxn1-GFP intensity median modified Z-score relative to plate median; higher = stronger NRF2 / oxidative stress reporter activation, active = hit call of the paper; details: 10 µM; exposure time: 24h
Method in brief: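 Per-cell cytoplasmic GFP was measured on confocal images of formaldehyde-fixed, Hoechst-stained HepG2 Srxn1-GFP BAC reporter cells, excluding images with fewer than 100 cells. Before this, the cells (20,000 per well, 96-well plates) were co-exposed for 24 h to compound at 10 μM and an NRF2 activator at 30 nM with ≤0.1% DMSO, in three replicate plates. Each value is the median over replicates of the per-plate modified Z-score of GFP intensity. That score was scaled with 1.4826 × median absolute deviation.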

| Structure (SMILES) | Srxn1-GFP intensity median modified Z-score |
| --- | --- |
| COC(=O)N=c1[nH]c2ccc(C(=O)c3ccccc3)cc2[nH]1 [euspeclibcmpd378] | 19.3 (active) |
| COc1ccccc1O [euspeclibcmpd1265] | -0.0107 |
| CC1(C)SC2C(NC(=O)C(C(=O)O)c3ccsc3)C(=O)N2C1C(=O)O (centres undefined) [euspeclibcmpd2129] | -0.127 |
| CCOC(=O)C(CCc1ccccc1)NC(C)C(=O)N1C(C(=O)O)C[C@@H]2CCC[C@@H]21 (some centres undefined) [euspeclibcmpd722] | -0.468 |
| N#CC(c1ccc(Cl)cc1)c1c(Cl)cc(-n2ncc(=O)[nH]c2=O)cc1Cl (centres undefined) [euspeclibcmpd478] | 15 (active) |
| CC(=O)Oc1ccc2c(C)cc(=O)oc2c1 [euspeclibcmpd2400] | -0.419 |
| CCCOc1ccc2[nH]c(=NC(=O)OC)[nH]c2c1 [euspeclibcmpd575] | 5.09 (active) |
| CC(C)(O)c1ccccc1CC[C@@H](SCC1(CC(=O)O)CC1)c1cccc(/C=C/c2ccc3ccc(Cl)cc3n2)c1 [euspeclibcmpd2362] | 8.32 (active) |
| CC1(C)OC(=O)NC1=O [euspeclibcmpd99] | 0.00531 |
| CCCc1nc(=N)c(C[n+]2ccccc2C)c[nH]1 [euspeclibcmpd493] | -0.6 |
| CC(=O)O[C@@]12CO[C@@H]1C[C@H](O)[C@@]1(C)C(=O)C(=O)C3C(C)[C@@H](OC(=O)[C@@H](O)[C@@H](NC(=O)OC(C)(C)C)c4ccccc4)C[C@@](O)([C@@H](OC(=O)c4ccccc4)C12)C3(C)C (stereo partly drawn) [euspeclibcmpd1130] | 1.49 |
| COc1ccc2c(c1)OCC(Cc1ccc(O)c(OC)c1)C2=O (centres undefined) [euspeclibcmpd1837] | 0.677 |
| C[C@@H]1CC2C3CC=C4CC(=O)C=C[C@]4(C)[C@@]3(Cl)[C@@H](O)C[C@]2(C)[C@@]1(OC(=O)c1ccco1)C(=O)CCl (some centres undefined) [euspeclibcmpd756] | 2.37 (active) |
| Cc1cc(C(C)(C)CC(C)(C)C)ccc1OCCOCC[N+](C)(C)Cc1ccccc1 [euspeclibcmpd556] | 24 (active) |
| O=C(O)C=Cc1ccc(O)c(O)c1 [euspeclibcmpd1336] | -0.408 |
| COCC1(C)NC(=O)N(CCC(=O)Nc2cc(C)on2)C1=O (centres undefined) | 1.16 |
| CC(=O)OC1CCC23CC1(C)CCC2C(C)(C)CC3OC(C)=O (stereo not drawn) [euspeclibcmpd1983] | 0.679 |
| O=C(O)CN(CCN(CC(=O)O)CC(=O)O)CC(=O)O | 2.26 (active) |
| CC(=O)O[C@@H]1C[C@@]23C[C@@]24CC[C@H](O[C@@H]2OC[C@@H](O)[C@H](O)[C@H]2O)C(C)(C)C4CCC3[C@]2(C)C[C@@H]3OC4(C[C@@H](C)[C@@H]3[C@@]12C)O[C@H](O)[C@]1(C)O[C@H]41 (some centres undefined) [euspeclibcmpd2415] | 0.583 |
| C[C@H]1c2cccc(O)c2C(=O)C2C(=O)[C@]3(O)C(=O)C(C(N)=O)C(=O)C(N(C)C)[C@@H]3[C@@H](O)[C@@H]21 (some centres undefined) [euspeclibcmpd105] | -1.04 |

| Structure (SMILES) | Srxn1-GFP intensity median modified Z-score |
| --- | --- |
| CCC(CCC(C)[C@H]1CCC2C3CC=C4C[C@@H](OC(C)=O)CC[C@]4(C)C3CC[C@@]21C)C(C)C (some centres undefined) [euspeclibcmpd1595] | -0.573 |
| CN(C)C1C(=O)C(C(=O)NCN2CCCC2)C(=O)C2(O)C(=O)C3C(=O)c4c(O)cccc4C(C)(O)C3CC12 (stereo not drawn) [euspeclibcmpd1955] | -0.368 |
| CC(=O)O[C@H]1C[C@@H](OC(C)=O)C(C)(C)C2C[C@@H](O)[C@]3(C)C(CC[C@@]4(C)[C@H](c5ccoc5)OC(=O)C5O[C@]543)[C@]21C (some centres undefined) [euspeclibcmpd1544] | 0.39 |
| N=c1ccn2c(n1)O[C@@H]1[C@@H](O)[C@H](CO)O[C@@H]12 [euspeclibcmpd1164] | 0.441 |
| CC1(C)O[C@@H]2CC3C4CC(F)=C5CC(=O)C=CC5(C)C4C(O)CC3(C)[C@]2(C(=O)CO)O1 (some centres undefined) [euspeclibcmpd414] | 0.0846 |
| CC(CCC(=O)O)[C@H]1CCC2C3C(=O)C[C@@H]4CC(=O)CC[C@]4(C)C3CC(=O)[C@@]21C (some centres undefined) [euspeclibcmpd357] | 0.217 |
| CC(=O)Oc1ccccc1C(=O)Oc1ccccc1C(=O)O [euspeclibcmpd1749] | -0.327 |
| CC(C)Cn1cnc2c(=N)[nH]c3ccccc3c21 [euspeclibcmpd542] | -0.55 |
| CC1=C(/C=C/C(C)=C/C=C/C(C)=C/C=C/C=C(C)/C=C/C=C(C)/C=C/C2=C(C)C(=O)CCC2(C)C)C(C)(C)CCC1=O [euspeclibcmpd1669] | -0.405 |
| COC1C(O)C(O)C(O)[C@@H](O)C1O (some centres undefined) [euspeclibcmpd1333] | -0.525 |
| COc1cc(-c2coc3cc(OCc4ccccc4)c(OC)c(O)c3c2=O)cc(OCc2ccccc2)c1OC [euspeclibcmpd1942] | -0.32 |
| CC(=O)OC1CC2C(C)(C)C(O)CCC2(C)C2CCC3(C)C(=CC(=O)OC3c3ccoc3)C12C (centres undefined) [euspeclibcmpd1952] | 0.595 |
| N=c1[nH]cnc2c1ncn2C1O[C@H](COP(=O)(O)O)[C@@H](O)[C@H]1O (some centres undefined) [euspeclibcmpd330] | -0.321 |
| COc1ccc2[nH]c3cc(Cl)ccc3c(=Nc3cc(CN4CCCC4)c(O)c(CN4CCCC4)c3)c2n1 [euspeclibcmpd1080] | 9.12 (active) |
| O=C(O)CN(CCN(CC(=O)O)CC(=O)O)CC(=O)O [euspeclibcmpd2457] | -0.0932 |
| COc1cc(O)c2c(=O)cc(-c3ccc(O)cc3)oc2c1 [euspeclibcmpd2253] | 0.0845 |
| CC(C)CCCC(C)[C@H]1CCC2C3CC=C4CC(=O)CC[C@]4(C)C3CC[C@@]21C (some centres undefined) [euspeclibcmpd1330] | -0.35 |
| COc1ccc2c(=O)ccoc2c1 [euspeclibcmpd1397] | 0.575 |
| Oc1cccc(O)c1 [euspeclibcmpd262] | 13.8 (active) |
